For assay [1], the target named is Thyrotropin receptor (Homo sapiens) (UniProt P16473). The assay is described as follows: qHTS assay to identify small molecule agonists of the thyroid stimulating hormone receptor (TSHR) signaling pathway (AID 1224843). Also: nearly all actives have a fitted effect of over 45% in size. The procedure, abridged: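 Compounds are titrated over 15 concentrations, in triplicate, onto TSHR-HEK293 cells seeded at 800/well. Plates sit 30 min at room temperature before cAMP-d2 and anti-cAMP cryptate are added; signal is read after a further hour.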

Assay [2] is described as follows: qHTS assay to identify small molecule agonists of the hypoxia (HIF-1) signaling pathway - cell viability counter screen (AID 1224844). Also: nearly all actives have a fitted effect of over 50% in size. The procedure, abridged: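 Cytotoxicity was measured in parallel with the HRE-driven beta-lactamase readout: after 17 hrs of compound exposure at 37C, HRE-bla ME-180 cells received CellTiter-Glo and luminescence was recorded 30 min later.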
A general note: In qHTS, concentration-response curves come from the screen itself.

The nature of assay [3]: qHTS assay to identify small molecule agonists of H2AX (AID 1224845; active = well fitted activation curve with a large enough effect in the signal ratio in the repeat runs, not every such curve was filed as active; the % refers to the signal ratio). The procedure, abridged:
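Wild-type CHO-K1 cells plated overnight, then exposed 3 hr at 37C to compounds at 15 concentrations (0.76% DMSO). Lysed, then HTRF anti-pH2AX(S139)-cryptate/anti-H2AX-d2 detection after 24 hr at room temperature; emissions 665 and 620 nm.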

The nature of assay [4]: qHTS assay to identify small molecule agonists of the hypoxia (HIF-1) signaling pathway (AID 1224846; active = well fitted activation curve with a large enough effect in the signal ratio in the repeat runs, not every such curve was filed as active; the % refers to the signal ratio). The procedure, abridged:
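Compounds from the Tox21 10K library, dissolved in DMSO, are tested for induction of a hypoxia response element–controlled beta-lactamase reporter in ME-180 cells. Exposure lasts 17 hrs at 37C after a 5 hr settling period, followed by CCF4-AM FRET substrate.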

A short description of assay [5]: qHTS assay to identify small molecule agonists of H2AX - cell viability counter screen (AID 1224847). Also: top concentration of the series differs between compounds; nearly all actives have a fitted effect of over 30% in size. In short, it runs like this:
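CHO-K1 wt, 1000 cells/well, o/n 37C; cpds 15 conc, 3 h 37C, 0.76% DMSO; CellTiter-Glo, 30 min RT, luminescence.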

Assay [6] can be described thus: qHTS assay to identify small molecule antagonists of the estrogen related receptor (ERR) signaling pathway from Tox21 library (AID 1224848; active = well fitted curve in the direction sought with a large enough effect in the repeat runs; an effect the other way counts as inactive or inconclusive; also: nearly all actives have a fitted effect of over 50% in size). In short, it runs like this: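 First, 2,000 ERR cells per well were plated and held 6 h at 37 C/5% CO2. Next, compounds in DMSO were pinned in and left 18 h at 37 C. Finally, ONE-Glo was added and luminescence read after 30 min at room temperature.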

The nature of assay [7]: qHTS assay to identify small molecule agonists of the estrogen related receptor (ERR) signaling pathway from Tox21 library (AID 1224849). Also: nearly all actives have a fitted effect of over 15% in size. The note with it: ERR reporter cell line, ONE-Glo luciferase, 18 h; at 92.4 µM (top of the series) unless noted. The procedure, abridged:
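Cells carrying the ERR reporter were plated and allowed to settle for 6 h, exposed to library compounds for 18 h at 37 C, then lysed with ONE-Glo and luminescence measured.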

Assay [8] can be described thus: qHTS RealTime-Glo MT Cell Viability Assay in HepG2 cells - 24 hour (AID 1224867; active = well fitted curve in the direction sought with a large enough effect in the repeat runs; an effect the other way counts as inactive or inconclusive; also: nearly all actives have a fitted effect of over 50% in size). The procedure, abridged:
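HepG2 cells were seeded at 600 cells/well together with NanoLuc luciferase and a cell-permeant prosubstrate, preincubated 5 h at 37 C/5% CO2, then pin-dosed with compounds in DMSO. Nonlytic luminescence from viable cells was read at each time point.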

Assay [9] can be described thus: qHTS RealTime-Glo MT Cell Viability Assay in HEK293 cells - 32 hour (AID 1224868; active = well fitted curve in the direction sought with a large enough effect in the repeat runs; an effect the other way counts as inactive or inconclusive; also: top concentration of the series differs between compounds; nearly all actives have a fitted effect of over 50% in size). In short, it runs like this:
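HEK293 cells were seeded at 600 cells/well together with NanoLuc luciferase and cell-permeant prosubstrate, preincubated 5 h at 37 C/5% CO2, then given compound in DMSO by pintool. Luminescence from viable-cell prosubstrate reduction was read repeatedly over 40 h.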

The nature of assay [10]: A CellTox Green Cytotoxicity Assay to monitor cytotoxicity in HEK293 cells - 0 hour (AID 1224869; active = well fitted curve in the direction sought with a large enough effect in the repeat runs; an effect the other way counts as inactive or inconclusive; also: nearly all actives have a fitted effect of over 50% in size; also: potency is read from the fitted curve at half-maximal effect). In short, it runs like this:
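Cells (HEK293, 600/well) and dye reagent are dispensed together. After 5 h at 37 C, 23 nL compound is pinned in. Plates stay at 37 C for 40 h with fluorescence read at 0h, 8h, 16h, 24h, 32h and 40h.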

Values without a mark were called inactive. Results filed as inconclusive are left out. The source made the active and inactive calls. Unless noted, calls follow the shape of the full dose curve.
% is scaled to controls: 0 for no effect and ±100 for the full control effect.

Chain of Thyrotropin receptor (Homo sapiens) (P16473 whole entry, looked up): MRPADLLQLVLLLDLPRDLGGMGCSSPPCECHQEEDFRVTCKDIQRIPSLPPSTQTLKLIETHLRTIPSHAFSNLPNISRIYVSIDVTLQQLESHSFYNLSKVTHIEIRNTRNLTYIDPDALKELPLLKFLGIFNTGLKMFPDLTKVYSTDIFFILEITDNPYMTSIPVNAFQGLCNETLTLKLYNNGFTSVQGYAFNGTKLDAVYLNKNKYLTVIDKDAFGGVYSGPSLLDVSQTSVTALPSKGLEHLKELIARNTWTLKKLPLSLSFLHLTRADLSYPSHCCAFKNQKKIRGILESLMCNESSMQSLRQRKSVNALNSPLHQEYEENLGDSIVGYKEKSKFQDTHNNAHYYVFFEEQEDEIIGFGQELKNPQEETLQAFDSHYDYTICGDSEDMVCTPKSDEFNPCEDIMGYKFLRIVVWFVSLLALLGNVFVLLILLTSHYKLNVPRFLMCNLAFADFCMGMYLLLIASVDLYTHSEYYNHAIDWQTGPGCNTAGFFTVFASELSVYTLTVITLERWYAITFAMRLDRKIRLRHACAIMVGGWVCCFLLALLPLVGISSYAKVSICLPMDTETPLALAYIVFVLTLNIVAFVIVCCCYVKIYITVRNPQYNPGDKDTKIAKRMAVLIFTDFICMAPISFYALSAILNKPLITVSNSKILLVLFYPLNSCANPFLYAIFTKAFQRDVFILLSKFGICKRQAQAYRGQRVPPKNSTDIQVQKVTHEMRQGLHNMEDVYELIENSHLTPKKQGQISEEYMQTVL

As to `Cc1ncc(CSSCc2cnc(C)c(O)c2CO)c(CO)c1O`, the call in [1], in assay [3], in assay [4] and in assay [8] was inactive. Moreover, the Potency result in assay [2], in [5], in [6], in [9] and in assay [10] was “inactive” each time. The activity change, positive = activation in assay [7] is 0.477% [at 42.5 µM].
In the case of `CCCCCCOC(=O)CC(CC(=O)OCCCCCC)(OC(=O)CCC)C(=O)OCCCCCC`, the outcome in assay [1], in assay [3], in assay [4] and in assay [8] was inactive. Also, the Potency entry in assay [2], in assay [5], in assay [6], in assay [9] and in assay [10] was “inactive” in each case. Moreover, the activity change, positive = activation in assay [7] is -12.6%.
Consider `CCCCCCC(=O)OCC`, for which the compound was classed as inactive in [1], in assay [3], in [4] and in [8]. The Potency entry in assay [2], in assay [5], in [6], in assay [9] and in assay [10] was “inactive” throughout. The activity change, positive = activation in assay [7] is 6.4%.
With `CCO[Si](CCCN=C=O)(OCC)OCC`, the compound was classed as inactive in [1], in assay [3], in [4] and in assay [8]. Moreover, the Potency entry in assay [2], in assay [5], in [6], in assay [9] and in [10] was “inactive” in each case. The activity change, positive = activation in assay [7] is -6.45%.
In the case of `CN(C)C(=O)Nc1ccccc1`, the result in assay [1], in assay [3], in assay [4] and in [8] was inactive. Moreover, the Potency entry in assay [2], in assay [5], in assay [6], in [9] and in [10] was “inactive” each time. The activity change, positive = activation in assay [7] was 3.55%.
On to `COc1cccc(Br)c1`, for which the call in assay [1], in assay [3], in assay [4] and in [8] was inactive. The Potency entry in assay [2], in assay [5], in assay [6], in assay [9] and in assay [10] was “inactive” throughout. Also, the activity change, positive = activation in [7] was 0.21%.
Consider `CC(C)COC(=O)C(C)C`, for which the call in assay [1], in assay [3], in assay [4] and in assay [8] was inactive. Moreover, the Potency entry in assay [2], in [5], in assay [6], in assay [9] and in assay [10] was “inactive” each time. For the same compound, in assay [7], the activity change, positive = activation was 8.11%.
As to `CCCCC1CCCCC(=O)O1` (stereo not given), the call in assay [1], in assay [3], in assay [4] and in assay [8] was inactive. Further, the Potency entry in assay [2], in assay [5], in [6], in assay [9] and in assay [10] was “inactive” throughout. Besides, the activity change, positive = activation in assay [7] is 0.974%.
Turning to `O=Cc1ccccc1[N+](=O)[O-]`, the call in assay [1], in assay [3], in assay [4] and in assay [8] was inactive. For the same compound, the Potency result in assay [2], in assay [5], in assay [6], in [9] and in assay [10] was “inactive” each time. For the same compound, the activity change, positive = activation in assay [7] is 2.11%.
As to `OC[C@H]1O[C@@H]2O[C@H]3[C@H](O)[C@@H](O)[C@@H](O[C@H]4[C@H](O)[C@@H](O)[C@@H](O[C@H]5[C@H](O)[C@@H](O)[C@@H](O[C@H]6[C@H](O)[C@@H](O)[C@@H](O[C@H]7[C@H](O)[C@@H](O)[C@@H](O[C@H]8[C@H](O)[C@@H](O)[C@@H](O[C@H]9[C@H](O)[C@@H](O)[C@@H](O[C@H]1[C@H](O)[C@H]2O)O[C@@H]9CO)O[C@@H]8CO)O[C@@H]7CO)O[C@@H]6CO)O[C@@H]5CO)O[C@@H]4CO)O[C@@H]3CO`, the compound was called inactive in [1], in [3], in [4] and in assay [8]. The Potency entry in [2], in assay [5], in assay [6], in assay [9] and in assay [10] was “inactive” each time. Besides, the activity change, positive = activation in [7] is 0.681% [at 42.5 µM].
For `O=c1[nH]c2ccccc2c(=O)n1CCCl`, the compound was classed as inactive in assay [1], in [3], in assay [4] and in [8]. Further, the Potency entry in assay [2], in assay [5], in [6], in assay [9] and in assay [10] was “inactive” throughout. For the same compound, in assay [7], the activity change, positive = activation is -3.42% [at 42.5 µM].
As to `CCCC=O`, the compound was called inactive in assay [1], in [3], in assay [4] and in assay [8]. In addition, the Potency result in assay [2], in assay [5], in [6], in assay [9] and in assay [10] was “inactive” in each case. Further, the activity change, positive = activation in assay [7] was 0.262%.
For `C=CC(=O)N1CCOCC1`, the outcome in [1], in assay [3], in [4] and in assay [8] was inactive. Also, the Potency entry in [2], in assay [5], in assay [6], in assay [9] and in [10] was “inactive” in each case. Moreover, the activity change, positive = activation in assay [7] was 4.07%.
In the case of `CCCOCC(C)OCC(C)O` (stereo not given), the call in assay [1], in assay [3], in assay [4] and in [8] was inactive. The Potency result in assay [2], in assay [5], in [6], in assay [9] and in assay [10] was “inactive” in each case. In addition, the activity change, positive = activation in assay [7] is 1.4%.
Turning to `CCC(C)(C)C1CCC(OC)CC1` (stereo not given), the compound was classed as inactive in assay [1], in assay [3], in assay [4] and in assay [8]. The Potency result in assay [2], in assay [5], in assay [6], in assay [9] and in assay [10] was “inactive” each time. The activity change, positive = activation in assay [7] was -1.91%.
As to `O=C(O)c1cccc(C(=O)O)n1`, the result in assay [1], in assay [3], in assay [4] and in assay [8] was inactive. Also, the Potency entry in assay [2], in [5], in assay [6], in [9] and in assay [10] was “inactive” throughout. Besides, the activity change, positive = activation in assay [7] is 2.2%.
On to `CCCCCCCCC=O`, for which the result in [1], in assay [3], in assay [4] and in [8] was inactive. The Potency entry in assay [2], in assay [5], in assay [6], in assay [9] and in assay [10] was “inactive” in each case. In addition, the activity change, positive = activation in assay [7] is -1.48%.
As for `CN(C)N=Nc1ccccc1`, the call in [1], in assay [3], in [4] and in assay [8] was inactive. The Potency entry in assay [2], in [5], in [6], in [9] and in [10] was “inactive” each time. In addition, in [7], the activity change, positive = activation is 9.49%.
Regarding `Nc1ccn(C2CO[C@H](CO)O2)c(=O)n1` (stereo not given in full), the call in [1], in assay [3], in assay [4] and in assay [8] was inactive. The Potency result in [2], in assay [5], in assay [6] and in [9] was “inactive” in each case. In addition, the activity change, positive = activation in assay [7] is 0.852% [at 42.5 µM]. In addition, the Potency in [10] was 16.9 µM (active).
`CC12CCC(CC1=O)C2(C)C` (stereo not given): the call in assay [1], in assay [3], in [4] and in [8] was inactive. Further, the Potency result in assay [2], in [5], in assay [6], in [9] and in [10] was “inactive” each time. Besides, the activity change, positive = activation in assay [7] is 2.86%.
For the compound `CCO[Si](C)(OCC)OCC`, the compound was called inactive in assay [1], in assay [3], in assay [4] and in assay [8]. In addition, the Potency result in assay [2], in assay [5], in [6], in assay [9] and in assay [10] was “inactive” throughout. In addition, the activity change, positive = activation in [7] was 4.4%.
Turning to `CCCCc1ccc2cccc(S(=O)(=O)O)c2c1`, the compound was classed as inactive in assay [1], in [3], in assay [4] and in assay [8]. In addition, the Potency result in assay [2], in assay [5], in [6], in assay [9] and in assay [10] was “inactive” each time. In addition, in assay [7], the activity change, positive = activation is -0.296%.
